Results as given in PubChem BioAssay (NCATS).
Records with an inconclusive call do not appear. Active and inactive are the calls of the source. Calls come from the whole dose curve; as a rule, active = well fitted curve in the direction sought with a large enough effect; inconclusive = small, poorly fitted or top-dose-only effect, or another doubt; inactive = no such curve, though single readings can be large; an effect the other way counts as inactive or inconclusive.

Experiments:
[1] = Cell Viability - LYMP1-002 - Assay at 16 hr (AID 948)
In short: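 ATP luminescence (CellTiter-Glo) was measured after 16 hr compound exposure at 37 C of 2500 lymphoblastoid LYMP1-002 cells per well. Concentration-response curves were fitted with the Hill equation to give AC50.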

[2] = MultiTox-Fluor Cytotoxicity Assay - LYMP1-002 - Live Cells (AID 955);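 note: cells exposed to compound for 16 hours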
In short: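 Cells were seeded at 2500 per well and incubated 5 hr. Compounds were then added for 16 hr at 37 C, followed by MultiTox-Fluor reagent for 60 min at room temperature and fluorescence reading of viable-cell protease signal.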

[3] = MultiTox-Fluor Cytotoxicity Assay - LYMP1-002 - Dead Cells (AID 960); note: nearly all actives have a fitted effect of over 60% in size
In short: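 Cells were plated, rested 5 hr, then treated with compound dilution series for 16 hr at 37 C. After adding substrate reagent and 60 min at room temperature, dead-cell protease fluorescence gave concentration-response curves fitted by the Hill equation.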

[4] = MultiTox-Fluor Cytotoxicity Assay - LYMP1-003 - Dead Cells (AID 961); note: nearly all actives have a fitted effect of over 70% in size
In short: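 Dead-cell protease release, detected as bis-AAF-R110 fluorescence at 485/520 nm, was measured in LYMP1-003 cells after 16 h compound treatment at 37 C. AC50 values came from Hill-modeled qHTS curves normalized to DMSO (0%) and 15 uM tetraoctylammonium bromide (100%).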

[5] = Cell Viability - LYMP1-003 - Assay at 24 hr (AID 963)
In short: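 Cytotoxicity is scored as a concentration-dependent fall in ATP-linked luciferase signal in human lymphoblastoid LYMP1-003 cells treated 24 hr at 37 C in complete culture medium.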

[6] = Cell Viability - LYMP1-003 - Assay at 40 hr (AID 964); note: series mostly up to about 92 µM; nearly all actives have a fitted effect of over 60% in size
In short: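 Luminescent ATP signal (CellTiter-Glo) served as the viability read-out after 40 hr compound treatment of human lymphoblastoid LYMP1-003 cells at 37 C. Decreases in ATP were fitted with the Hill equation to give AC50.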

[7] = Cell Viability - LYMP2-003 (AID 965);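 note: cells exposed to compounds for 24 h before reading; nearly all actives have a fitted effect of over 50% in size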
In short: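 CellTiter-Glo luminescence quantified ATP loss after 24 h compound treatment of LYMP2-003 lymphoblastoid cells at 37 C. Titration series were fitted with the standard Hill equation to give AC50.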

[8] = Cell Viability - LYMP2-004 (AID 966); note: nearly all actives have a fitted effect of over 65% in size
In short: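 qHTS cytotoxicity: human lymphoblastoid line, 24 hr compound treatment, 37 C, complete medium. Viability read as cellular ATP via luciferase luminescence; tetraoctylammonium bromide served as positive control.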

[9] = Cell Viability - LYMP2-005 (AID 967); note: series mostly up to about 92 µM
In short: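 LYMP2-005 human lymphoblastoid cells (2500/well) were treated with compounds for 24 h at 37 C. Intracellular ATP was then measured by CellTiter-Glo luminescence after 30 min at room temperature. AC50 values came from Hill-equation fits of qHTS concentration-response data.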

[10] = Cell Viability - LYMP2-009 (AID 968); note: series mostly up to about 92 µM; nearly all actives have a fitted effect of over 55% in size
[11] = Cell Viability - LYMP2-011 (AID 969); note: nearly all actives have a fitted effect of over 60% in size
In short: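 In this qHTS cytotoxicity format, compounds are tested across concentrations on human lymphoblastoid cells in complete medium for 24 hours at 37 C. Viability is taken as cellular ATP measured by luciferase luminescence.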

[12] = Cell Viability - LYMP2-017 (AID 972); note: series mostly up to about 92 µM; nearly all actives have a fitted effect of over 55% in size
In short: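 Cytotoxicity is scored as a concentration-dependent drop in cellular ATP in a human lymphoblastoid line after 24 hr treatment at 37 C. Values are AC50s from Hill-equation modelling.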

[13] = Cell Viability - LYMP2-019 (AID 973); note: nearly all actives have a fitted effect of over 55% in size
In short: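 Cytotoxicity is scored as a concentration-dependent drop in cellular ATP after cells (2500/well) receive compound for 24 hr at 37 C. Tetraoctylammonium bromide serves as positive control.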

[14] = Cell Viability - LYMP2-021 (AID 974);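 note: compound exposure lasts 24 hours at 37 °C; nearly all actives have a fitted effect of over 55% in size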
In short: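 Loss of cellular ATP, measured with a luciferase-based CellTiter-Glo readout, serves as the toxicity signal in human lymphoblastoid cells treated for 24 hours at 37 C. Potency is reported as AC50 from a standard Hill model.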

[15] = Cell Viability - LYMP2-023 (AID 975)
In short: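 Steps: seed 2500 human lymphoblastoid cells per well, incubate 5 hr at 37 C, add compound for 24 hr at 37 C, add CellTiter-Glo, hold 30 min at room temperature, read luminescence. AC50 derived by Hill modelling.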

[16] = MultiTox-Fluor Cytotoxicity Assay - LYMP1-001 - Live Cells (AID 947)
[17] = MultiTox-Fluor Cytotoxicity Assay - LYMP1-003 - Live Cells (AID 962);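 note: cells exposed to compound for 16 hours at 37 °C; cytotoxic hits lower the live-cell protease signal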
In short: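 Acute cytotoxicity is scored as a drop in live-cell protease activity in human lymphoblastoid LYMP1-003 cells after 16 hr compound exposure at 37 C. AC50 values come from Hill-equation modelling of concentration-response data.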

[18] = Cell Viability - LYMP2-013 (AID 970)
In short: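 Cytotoxicity is scored as a concentration-dependent drop in intracellular ATP in human lymphoblastoid cells after 24 hr compound exposure at 37 C. ATP is quantified by luciferase luminescence, and AC50 values come from Hill-equation modeling.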

[19] = Cell Viability - LYMP2-015 (AID 971); note: nearly all actives have a fitted effect of over 55% in size
In short: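 Cells are seeded at 2500 per well and incubated 5 hr at 37 C. Compounds are added across a concentration series for 24 hr at 37 C. CellTiter-Glo is added, and luminescence is read after 30 min at room temperature.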

Measured: Potency

NC(=O)CCCCC(N)=O
inactive: [1] | [2] | [3] | [4] | [5] | [6] | [7] | [8] | [9] | [10] | [11] | [12] | [13] | [14] | [15]

CCN(CC)c1cccc(O)c1
inactive: [16] | [1] | [2] | [3] | [4] | [17] | [5] | [6] | [7] | [8] | [9] | [10] | [11] | [18] | [19] | [12] | [13] | [14] | [15]

O=[N+]([O-])c1cccc(Cl)c1
inactive: [1] | [2] | [3] | [4] | [17] | [5] | [6] | [8] | [9] | [10] | [11] | [18] | [19] | [12] | [14] | [15]
